The source of these data is PubChem BioAssay AID892 (National Center for Advancing Translational Sciences (NCATS), 2007).

Among all 75,000 compounds or so, about 20 (0.03%) were called active. A selection follows. A number with no mark means an inactive call. Calls come from the whole dose curve; as a rule, active = well fitted inhibition curve with a large enough effect; inconclusive = small, poorly fitted or top-dose-only effect; inactive = no such curve, though single readings can be large or run the other way. Square brackets hold non-standard residues; d marks the D form. Peptide text beside a SMILES is read from it. ξ: configuration not given here. ξV = CC(C)C(N)C(=O)O
% is set by controls: 0 for no effect and ±100 for the full control effect.

Breast cancer type 1 susceptibility protein (Homo sapiens), sequence (P38398 whole entry, looked up, the tested form may be a part): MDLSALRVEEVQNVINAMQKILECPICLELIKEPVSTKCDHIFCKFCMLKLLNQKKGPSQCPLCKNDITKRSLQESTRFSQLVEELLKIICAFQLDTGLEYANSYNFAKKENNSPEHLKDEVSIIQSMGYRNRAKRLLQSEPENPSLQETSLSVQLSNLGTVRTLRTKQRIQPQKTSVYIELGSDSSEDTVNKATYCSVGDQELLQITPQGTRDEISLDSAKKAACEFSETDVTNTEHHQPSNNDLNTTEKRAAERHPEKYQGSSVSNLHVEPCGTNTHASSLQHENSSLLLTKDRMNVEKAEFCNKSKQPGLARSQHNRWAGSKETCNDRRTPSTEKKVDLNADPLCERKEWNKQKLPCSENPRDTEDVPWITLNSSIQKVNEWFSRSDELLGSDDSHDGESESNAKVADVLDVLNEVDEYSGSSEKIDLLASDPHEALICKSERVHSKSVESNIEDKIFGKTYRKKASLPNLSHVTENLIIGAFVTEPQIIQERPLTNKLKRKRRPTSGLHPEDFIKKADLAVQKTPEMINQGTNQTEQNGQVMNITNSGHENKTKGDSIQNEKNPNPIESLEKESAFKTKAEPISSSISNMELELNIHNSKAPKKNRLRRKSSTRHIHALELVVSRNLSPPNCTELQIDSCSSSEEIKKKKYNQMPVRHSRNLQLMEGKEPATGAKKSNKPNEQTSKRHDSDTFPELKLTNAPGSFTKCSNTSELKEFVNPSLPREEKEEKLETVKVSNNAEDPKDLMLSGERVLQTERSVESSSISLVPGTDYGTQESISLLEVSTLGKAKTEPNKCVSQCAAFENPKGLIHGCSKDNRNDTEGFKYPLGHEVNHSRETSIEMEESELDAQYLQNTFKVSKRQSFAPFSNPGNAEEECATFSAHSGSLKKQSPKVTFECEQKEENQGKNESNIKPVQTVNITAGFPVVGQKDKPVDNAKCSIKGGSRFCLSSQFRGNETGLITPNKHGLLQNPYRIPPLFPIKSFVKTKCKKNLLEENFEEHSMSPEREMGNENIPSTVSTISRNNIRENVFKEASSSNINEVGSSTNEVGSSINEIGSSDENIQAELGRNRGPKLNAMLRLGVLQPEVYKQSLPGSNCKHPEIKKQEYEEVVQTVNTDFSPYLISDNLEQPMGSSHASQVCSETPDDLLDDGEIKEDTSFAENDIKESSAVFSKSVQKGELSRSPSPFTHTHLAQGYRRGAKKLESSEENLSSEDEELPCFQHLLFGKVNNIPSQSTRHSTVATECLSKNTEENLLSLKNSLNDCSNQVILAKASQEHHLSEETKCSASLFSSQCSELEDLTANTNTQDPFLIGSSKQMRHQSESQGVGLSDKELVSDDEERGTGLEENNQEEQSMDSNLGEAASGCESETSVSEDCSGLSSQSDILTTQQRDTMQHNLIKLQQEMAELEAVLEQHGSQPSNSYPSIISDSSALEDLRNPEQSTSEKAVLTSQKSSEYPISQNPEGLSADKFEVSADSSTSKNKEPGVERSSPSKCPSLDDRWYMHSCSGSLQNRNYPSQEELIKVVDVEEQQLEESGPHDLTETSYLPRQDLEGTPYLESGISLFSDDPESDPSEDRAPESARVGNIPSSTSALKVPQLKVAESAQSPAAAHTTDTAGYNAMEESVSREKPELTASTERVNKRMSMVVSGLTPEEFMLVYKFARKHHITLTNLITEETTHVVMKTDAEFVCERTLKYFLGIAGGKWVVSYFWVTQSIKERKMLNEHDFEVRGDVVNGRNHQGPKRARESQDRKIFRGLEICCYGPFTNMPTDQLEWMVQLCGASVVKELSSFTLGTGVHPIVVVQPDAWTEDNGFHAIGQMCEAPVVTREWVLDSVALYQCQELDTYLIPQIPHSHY

The experiment has as its target Breast cancer type 1 susceptibility protein (Homo sapiens) (UniProt P38398). Nature of the experiment: qHTS Assay for Inhibitors of BRCT-Phosphoprotein Interaction (Red Fluorophore). As to conditions: BRCT-phosphopeptide binding, red fluorescence polarization; series mostly up to 76.9 µM. A digest of the protocol:
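Rhodamine-labelled pBACH1 10-mer (100 nM) bound to BRCT domain (100 nM) at pH 7.3; compounds incubated 12 min room temperature, polarization read. Free peptide defines full inhibition; unlabelled decapeptide titrated as control.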
A general note: In qHTS, concentration-response curves come from the screen itself.
With `O=C1c2ccccc2C(O)N1Cc1ccccc1Cl` (centres undefined), the activity change, negative = inhibition result is “inactive”.
The same measure for `CSc1nnc2c(n1)OC(c1ccsc1)N(C(C)=O)c1ccccc1-2` (centres undefined): “inactive”; for `COC(=O)c1ccc(CSc2ccccc2C)o1`: “inactive”.
Then `COc1ccc(-c2nc3cnc(Oc4ccccc4)nc3n(Cc3cccs3)c2=O)cc1`, with “inactive”; and `CC1=NC2(CCCc3c2no[n+]3[O-])N(O)C1(C)C` (centres undefined), with “inactive”; and `COc1cc(C2C(C(=O)c3ccc(C)o3)=C(O)C(=O)N2Cc2cccnc2)ccc1O` (centres undefined), with “inactive”.
The same measure for `Cc1c(-c2nn(C)c(=O)c3ccccc23)oc2ccc(F)cc2c1=O`: “inactive”; for `O=C(C1CCN(CC2CCCCC2)CC1)N1CCCC1`: “inactive”.
`COC(=O)[C@@H]1C[C@@]2(O)[C@@H](O)[C@@H](O)[C@@H](O)C[C@H]2N1Cc1ccc(C)s1`: the activity change, negative = inhibition result was “inactive”.
Then `CC(C)(C)c1ccc(C(=O)CSc2ncn[nH]2)cc1`, with “inactive”; and `C=CCSc1nnc(Cn2c(=O)sc3ccccc32)n1C`, with “inactive”; and `CCCC(=O)Nc1ccc(Cl)c(NC(=O)c2ccc(Br)o2)c1`, with “inactive”.
The same measure for `NC(=O)CSc1oc(-c2cccs2)nc1S(=O)(=O)c1ccccc1`: “inactive”; for `COC(=O)c1cn(C)c2ccc(S(=O)(=O)N3CC(C)CC(C)C3)cc2c1=O` (centres undefined): “inactive”; for `COc1ccc(-c2nnc(SCC(=O)NC3CCCCC3)o2)cc1OC`: “inactive”.
The same measure for `Cc1ccccc1-c1nc(N(C)Cc2ccco2)c2ccccc2n1`: “inactive”.
As to `CC(C)OCCCNC(=O)CNC(=O)c1cccs1`, the activity change, negative = inhibition result is “inactive”.
Then `Cc1ccc2cccc(O)c2[n+]1[O-]`, with “inactive”; and `O=C(c1ccc(=O)[nH]c1)N(Cc1ccco1)C1(C(=O)NC2CCCCC2)CCCCC1`, with “inactive”; and `CCS(=O)(=O)N1CCN(C(=O)c2cccs2)CC1`, with “inactive”.
Then `Cc1nc2cnc(Nc3ccccc3)nc2n(Cc2ccc(F)cc2)c1=O`, with “inactive”; and `CCCCC[C@H](O)CCCC(=O)O`, with “inactive”; and `COc1ccc(-c2cc(C(F)(F)F)nc(SCCC(=O)NCc3ccco3)n2)cc1`, with “inactive”.
Then `CCn1cc(C(=O)NCC2COc3ccccc3O2)c2cc(OC)c(OC)cc2c1=O` (centres undefined), with “inactive”; and `CC(=O)NC(C(=O)NCC(N)=O)C(C)C` (centres undefined) (Ac-[ξV]-Gly-NH2), with “inactive”; and `CN1CCCC1CCO[C@@](C)(c1ccccc1)c1ccc(Cl)cc1` (some centres undefined), with “inactive”.
On to `Nc1ccccc1N`, for which the activity change, negative = inhibition entry is “inactive”.
The same measure for `COC(=O)[C@@H]1C[C@H]2CC[C@H](O)C[C@H]2N1Cc1ccc(N2CCN(C)CC2)cc1`: “inactive”; for `O=C(O)c1cccc(S(=O)(=O)NCCO)c1`: 1.54% [at 15.4 µM]; for `CCCN1[C@H](C(=O)OC)C[C@@]2(O)[C@@H](O)[C@@H](O)[C@@H](O)C[C@@H]12`: “inactive”.
The same measure for `CCOC(=O)c1sc(NC(=S)n2cc(C)cn2)c(C(=O)OCC)c1C`: “inactive”; for `CCc1nc(C)cn1S(=O)(=O)c1cc(OC)c(C)cc1C`: “inactive”.
The same measure for `COc1ccc(CN2C(=O)CN=C2Nc2ccc(C)cc2C)cc1`: “inactive”; for `COc1ccc2c(c1OC)C(=O)N(c1ncn[nH]1)C2`: “inactive”.
Consider `C=CCn1c(COc2ccccc2)nnc1SCC(=O)NCC(=O)OCC`, for which the activity change, negative = inhibition entry is “inactive”.
Then `Clc1ccc(C2[C@H]3CN(CC4CCCCC4)[C@H](c4ccccc4)C34CC2(c2cccnc2)C4)cn1` (some centres undefined), with “inactive”; and `COCC(=O)N1CCC2(CCCN(c3ccccc3)C2)CC1`, with “inactive”; and `Cc1cccc(Cn2c(SCCO)nc3c2c(=O)n(C)c(=O)n3C)c1`, with “inactive”.
Then `CS(=O)(=O)N(CC(=O)N1CCOCC1)c1ccc2c3c(cccc13)CC2`, with “inactive”; and `Cc1cc(C)nc(SCc2nnc(SCC(=O)Nc3ncc(C)s3)n2Cc2ccco2)n1`, with “inactive”.
Regarding `CCOc1ccc(CNC(=O)C2CC(=O)N(C3CCCC3)C2)cc1OC` (centres undefined), the activity change, negative = inhibition result was “inactive”.
Take `O=C(Nc1cccc(F)c1)c1ccc(S(=O)(=O)N2CCCC2)cc1`: the activity change, negative = inhibition result is “inactive”.
Then `COc1ccc(-c2cc(C(F)(F)F)n3nc(C(=O)N4CCOCC4)c(Cl)c3n2)cc1`, with “inactive”.
The same measure for `O=C(OCC(O)C(O)COC(=O)c1ccccc1)c1ccccc1` (centres undefined): “inactive”; for `O=C(c1cnn2ccccc12)N1CCc2ccccc21`: “inactive”; for `CCCNS(=O)(=O)c1ccc2c(c1)CCCN2C(C)=O`: “inactive”.
The same measure for `CC1Cc2ccccc2N1C(=O)Cn1cnc2ccccc2c1=O` (centres undefined): “inactive”; for `COC(=O)COc1ccc(S(=O)(=O)Nc2ccc(NC(C)=O)cc2)cc1`: “inactive”.
Regarding `O=C1CCC(C(=O)Nc2ccc(OC(F)F)cc2)N1` (centres undefined), the activity change, negative = inhibition result is “inactive”.
The same measure for `CCOC(=O)N1CCN(C(=O)c2cc3c(-c4ccc(Cl)cc4)nn(C)c3s2)CC1`: “inactive”; for `O=C1c2cccnc2C(=O)N1Cc1cccs1`: “inactive”; for `Nc1nc(N)c2[nH]c(CNc3ccc(C(=O)O)cc3)nc2n1`: 1.19% [at 15.4 µM].
For the compound `O=C(O)[C@@H]1[C@@H](C(=O)O)[C@]23C[C@@]2(C(=O)O)[C@]2(C(=O)O)CCC3=C3CCCC312`, the activity change, negative = inhibition is 1.09% [at 15.4 µM].
The same measure for `CC(=O)Nc1ccc(S(=O)(=O)N2CCN(CCCOc3cc(C)ccc3C)CC2)cc1`: “inactive”; for `O=C(CSc1nc2[nH]ncc2c(=O)n1-c1ccccc1)N1CCCc2ccccc21`: “inactive”.
With `CC(C)CNC(=O)C1CCCN(S(=O)(=O)c2ccc(-n3cnnn3)cc2)C1` (centres undefined), the activity change, negative = inhibition entry is “inactive”.
Then `Cn1c(N)c(C(=O)COC(=O)c2cc(C(F)(F)F)nc3c(C(F)(F)F)cccc23)c(=O)n(C)c1=O`, with “inactive”.
As for `CCCC1CC(C)(C(=O)Cn2[nH]c(=O)ccc2=O)OC1=O` (centres undefined), the activity change, negative = inhibition entry is “inactive”.
Then `C[C@@H]1O[C@@H](OC[C@H]2O[C@@H](Oc3c(-c4cccc(O)c4O)oc4cc(O)cc(O)c4c3=O)[C@H](O)[C@@H](O)[C@@H]2O)[C@H](O)[C@H](O)[C@H]1O`, with “inactive”; and `CCOC(=O)C1CCCCN1Cc1ccc(OC)c(OC)c1OC` (centres undefined), with “inactive”; and `O=C(Nc1c(-c2ccccc2)nc2c(Br)cc(Br)cn12)c1ccco1`, with “inactive”.
For the compound `Cc1ccc(S(=O)(=O)N2CCN(C(=O)CCC(=O)NC3CCCc4ccccc43)CC2)cc1` (centres undefined), the activity change, negative = inhibition entry is “inactive”.
Then `C[C@@H]1C[C@H]2[C@@H]3C[C@H](F)C4=CC(=O)C=C[C@@]4(C)[C@]3(F)[C@H](O)C[C@]2(C)[C@@]1(O)C(=O)CO`, with “inactive”; and `Cc1oc(CC(C)C)c(CN2CCCC2)c1C(=O)O`, with “inactive”.
The same measure for `Fc1ccc(OCc2nn3c(Cn4nnc5ccccc54)nnc3s2)cc1`: “inactive”; for `COc1ccc(OC)c(NC(=O)CCN2CCC(C)CC2)c1`: “inactive”; for `COC(=O)c1c(-c2ccc(C)cc2)csc1N`: “inactive”.
For `O=C(OC(C(=O)NC1CCCC1)c1ccc(F)cc1)c1ccno1` (centres undefined), the activity change, negative = inhibition entry is “inactive”.
Take `CCOc1ccccc1NC(=O)CCc1ccc(C)o1`: the activity change, negative = inhibition entry is “inactive”.
Then `Cc1c(C(=O)OCC(=O)N(CCC#N)c2ccccc2)oc2c1ccc1ccccc12`, with “inactive”; and `O=C1c2cccnc2C(Nc2ccc(S(=O)(=O)N3CCCCCC3)cc2)N1Cc1ccccc1` (centres undefined), with “inactive”.
The same measure for `Cc1cc(C)n(C(=O)c2ccc(S(=O)(=O)N3CCCC3)cc2)n1`: “inactive”; for `Cn1c(SCc2nc3ccccc3s2)nnc1-c1ccc2c(c1)OCO2`: “inactive”.
For the compound `COC(=O)[C@@H]1C[C@@]2(O)[C@H](O)[C@H](O)[C@H](O)C[C@H]2N1Cc1ccc(C(C)(C)C)cc1`, the activity change, negative = inhibition result is “inactive”.
Then `CC1=C(C(=O)OCc2ccccc2)C(c2ccco2)n2ncnc2N1` (centres undefined), with “inactive”; and `CCOC(=O)N1CCC(NC(=O)C(C)n2c3ccccc3c3cnn(C)c(=O)c32)CC1` (centres undefined), with “inactive”.
The same measure for `C=CCNc1nnc(C)c2ccccc12`: “inactive”; for `COc1cccc(N(CC(=O)Nc2cccc(F)c2)S(C)(=O)=O)c1`: “inactive”.
Then `Cc1cnc(CNc2ncncc2-c2ccccc2Cl)cn1`, with “inactive”; and `O=C(Cn1nc(C(F)(F)F)c2c1CCC2)NCc1ccc(F)cc1`, with “inactive”.
`O=C1CC(N2CCN(C(c3ccccc3)c3ccccc3)CC2)C(=O)N1` (centres undefined): the activity change, negative = inhibition entry is “inactive”.
The same measure for `CCOC(=O)c1cccc(NC(=O)CCc2c(C)nc3ncnn3c2C)c1`: “inactive”; for `C/C(=C\c1ccco1)C1Nc2cccc3cccc(c23)N1`: “inactive”.
The same measure for `Brc1ccc(OCCn2ccnc2)cc1`: “inactive”; for `O=C(Cl)c1ccccc1[N+](=O)[O-]`: “inactive”.
The same measure for `CO/N=C\[C@@H](C)[C@H](OCc1ccccc1)C(C)C`: -2.08% [at 15.4 µM]; for `Cc1cccc(-c2cc(=O)c3cc(C)ccc3o2)c1`: “inactive”; for `Cc1cnc(NC(=O)CSc2nnc(-c3ccc(Cl)cc3Cl)n2N)s1`: “inactive”.
Consider `CCn1nnc(NC(=O)c2cc(Cl)c(OC)c(Cl)c2)n1`, for which the activity change, negative = inhibition result was “inactive”.
Then `O=C(CSc1nnc2scc(-c3ccc(F)cc3)n12)NCc1ccco1`, with “inactive”; and `O=C(CSc1nnc2ccccn12)c1ccccc1`, with “inactive”.
The same measure for `CN(C)/C=N/c1cc(=O)n(C)c(=O)n1CC1CC1`: “inactive”; for `CCn1c(CSc2nncn2-c2ccc(OC)cc2)nc2cc(S(=O)(=O)N(C)C)ccc21`: “inactive”.
Then `Cc1ccc(C(=O)Nc2nnc(-c3ccncc3)s2)o1`, with “inactive”.
With `CCCN(CCC)C(=O)C1c2ccccc2Oc2ccccc21`, the activity change, negative = inhibition entry is “inactive”.
The same measure for `O=C(NCCc1ccco1)c1nn(Cc2ccccc2)c(=O)c2ccccc12`: “inactive”.
The same measure for `COC(=O)c1c(NC(=O)CSc2nncs2)sc2c1CCCCC2`: “inactive”.
As for `CCOC(=O)N1CCN(C(=O)c2nn(-c3ccc(C)cc3)c(=O)c3c2c2ccccc2n3C)CC1`, the activity change, negative = inhibition result was “inactive”.
As to `CCOC(=O)c1nnn(CC(=O)Nc2cccc(F)c2)c1C(=O)OCC`, the activity change, negative = inhibition result was “inactive”.
The same measure for `CCC1=C(OC(=O)N(CC)CC)N2C(=O)OC(=NCC3CC3)[C@]2(C)[C@H]2C1=CC[C@H]1C(=O)N(CC(=O)OC)C(=O)[C@H]12`: “inactive”; for `COc1ccc(C(=O)NCc2cn3ccccc3n2)cc1`: “inactive”.
Consider `COc1cccc(-c2cc(NCCc3c[nH]c4ccc(OC)cc34)ncn2)c1`, for which the activity change, negative = inhibition result is “inactive”.
The same measure for `COCCNC(=O)CSc1nc2c(n1-c1ccccc1)CCCC2`: “inactive”; for `COc1ccccc1N=C1SC(C)CN1C(=O)C1CCC1` (centres undefined): “inactive”.
The same measure for `Cc1ccc2[nH]c3c(c2c1)CN(C(=O)CN1CCN(c2ccccc2)CC1)CC3`: “inactive”; for `CC(NC(=O)c1cc(-c2ccccc2)on1)c1ccccc1` (centres undefined): “inactive”; for `O=S(=O)(c1cccs1)N1CCN(Cc2ccccc2)CC1`: “inactive”.
Consider `CCCC(=O)Nc1nnc(CC(=O)OCC)s1`, for which the activity change, negative = inhibition entry was “inactive”.
The same measure for `N#CC1=C(SCc2ccccc2)NC(=O)C(C#N)C12CCCC2` (centres undefined): “inactive”.
Then `Cc1cc(N(C)C)cc(C)[n+]1[O-]`, with “inactive”.
The same measure for `CC(C)(C)NC(=O)c1cc(NC(=O)c2ccco2)cc(NC(=O)c2ccco2)c1`: “inactive”; for `Cc1ccc2nc(NC(=O)C3CCN(S(=O)(=O)c4ccc5c(c4)oc(=O)n5C)CC3)sc2c1`: “inactive”; for `COC(=O)[C@@H]1C[C@@]2(O)[C@H](O)[C@H](O)[C@H](O)C[C@H]2N1Cc1ccc(C)s1`: “inactive”.
Consider `COC(=O)Nc1nc2ccc(Sc3ccccc3)cc2[nH]1`, for which the activity change, negative = inhibition result is “inactive”.
